SARS PLpro yeast: qHTS of Yeast-based Assay for SARS-CoV PLP | S. cerevisiae expressing SARS-CoV PLpro, growth rescue | Potency, µM (top dose mostly 32.9 µM), usual class: activators | 0.19% of 330,000 active | AID 485353, 2010; calls by dose curve; note: nearly all actives have a fitted effect of over 55% in size
Shiga inhibitor: A qHTS for Small Molecule Inhibitors of Shiga Toxin; Vero cells, Shiga toxin protein synthesis inhibition reporter; inhibition, % at 38.7 µM; 9.2% of 290,000 active; AID 2315, 2010; in the data active = inhibition mostly above about 28%, no sharp cut-off; inactive = mostly below about 43%
AmpC no deterg: qHTS Inhibitors of AmpC Beta-Lactamase (assay without detergent). P00811. AmpC nitrocefin hydrolysis, absorbance 480 nm, 0.0001% Triton. Potency, µM (top dose mostly 57.1 µM), hits mostly inhibitors. 0.52% of 330,000 active; note: nearly all actives have a fitted effect of over 20% in size
Target sequence (P00811 whole entry, looked up): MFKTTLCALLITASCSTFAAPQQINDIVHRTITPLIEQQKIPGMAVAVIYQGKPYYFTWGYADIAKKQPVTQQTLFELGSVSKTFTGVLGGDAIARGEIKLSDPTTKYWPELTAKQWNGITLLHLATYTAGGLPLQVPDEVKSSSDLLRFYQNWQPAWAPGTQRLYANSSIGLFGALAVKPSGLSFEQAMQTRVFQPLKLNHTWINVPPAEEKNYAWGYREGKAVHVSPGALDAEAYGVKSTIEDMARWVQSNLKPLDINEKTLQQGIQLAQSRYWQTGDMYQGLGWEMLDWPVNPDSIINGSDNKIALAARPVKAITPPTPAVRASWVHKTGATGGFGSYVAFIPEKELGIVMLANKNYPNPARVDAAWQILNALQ
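AmpC (5.3 nM in the dispensed reagent) in 20 mM phosphate pH 7.0 with 0.01% (detergent screen) or 0.0001% Triton X-100 was preincubated with compounds for 15 min at room temperature. Nitrocefin was then added from an 800 uM solution, and hydrolysis was followed at 480 nm.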
CHX counter: Cycloheximide Counterscreen for Small Molecule Inhibitors of Shiga Toxin; 12% of 300,000 active; cell reporter, cycloheximide protein synthesis inhibition counterscreen; max response, %; in the data active = max response mostly above about 13%, no sharp cut-off; inactive = mostly below about 14%; note: read at 38.3 µM for the half of the compounds with a filed dose
AmpC inh detg: qHTS Inhibitors of AmpC Beta-Lactamase (assay with detergent); Potency, µM (series often up to 114 µM), actives largely listed as inhibitors; 0.041% of 370,000 active; AmpC hydrolysis of nitrocefin, absorbance 480 nm, 0.01% Triton; note: nearly all actives have a fitted effect of over 25% in size
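AmpC (5.3 nM in the dispensed reagent) in 20 mM phosphate pH 7.0 with 0.01% (detergent screen) or 0.0001% Triton X-100 was preincubated with compounds for 15 min at room temperature. Nitrocefin was then added from an 800 uM solution, and hydrolysis was followed at 480 nm.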
AMA1-RON2 inh: qHTS for Inhibitors of AMA1-RON; Towards Development of Antimalarial Drug Lead: Primary Screen; Plasmodium falciparum AMA1 (3D7) - RON2 peptide interaction; AlphaScreen AMA1-biotinylated RON2 peptide binding; Potency, µM (top dose mostly 58.2 µM), actives largely listed as inhibitors; 0.2% of 360,000 active; AID 720542, 2013; note: nearly all actives have a fitted effect of over 45% in size
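AMA1 (3D7) with his tag at 25 nM final met compounds first, then biotinylated RON2 peptide at 25 nM; detection used donor plus acceptor beads, 10 µg/mL apiece, read by AlphaScreen after 30 min at room temperature.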
Of the large screens only hits and unclear results are named; the others gave an inactive call. Many of the other results were omitted from the sample, so hits are more common in it than they were. Unless noted, calls come from the whole dose curve; as a rule, active = well fitted curve in the direction sought with a large enough effect; inconclusive = small, poorly fitted or top-dose-only effect, or another doubt; inactive = no such curve, though single readings can be large; an effect the other way counts as inactive or inconclusive.

Cc1ccccc1N=C(NOCc1ccccc1)c1nonc1N	none
Cc1ccc(CN2CCN(/N=C\C=C\c3ccccc3)CC2)cc1	AMA1-RON2 inh 12.6µM
COc1ccc(NC(=O)CCCN2C(=O)C3CC=CCC3C2=O)cc1 (configuration not stated)	Shiga inhibitor 40.0, CHX counter 23.9
O=C(COc1cccc(NC(=O)c2ccco2)c1)c1ccccc1	Shiga inhibitor 62.0, CHX counter 37.3
NC(=O)c1c(NC(=O)c2ccccc2Cl)sc2c1CCC2	Shiga inhibitor 51, CHX counter 38
CCCCC1S/C(=N/N=C/c2ccc(OC)cc2)N(Cc2ccc(OC)cc2)C1=O (configuration not stated)	none
Cc1c(NC(=O)c2cc3ccccc3o2)cccc1-c1nc2ccccc2o1	none (no result: SARS PLpro yeast, Shiga inhibitor, AmpC no deterg, CHX counter, AMA1-RON2 inh)
Cc1cccc(NC(=S)N2CCN(Cc3ccc4c(c3)OCO4)CC2)c1C	none
COc1cc(OC)c(C(=O)OCC(=O)NC23CC4CC(CC(C4)C2)C3)cc1OC	none (no result: Shiga inhibitor, CHX counter, AmpC inh detg)
COc1cc(C(=O)O)ccc1O	AmpC inh detg inconclusive
CC1(C)C(/C=C/C=C/C=C/C=C2\N(CCCCS(=O)(=O)O)c3ccc4ccccc4c3C2(C)C)=[N+](CCCCS(=O)(=O)[O-])c2ccc3ccccc3c21	AMA1-RON2 inh 8.9µM (no result: SARS PLpro yeast, Shiga inhibitor, AmpC no deterg, CHX counter, AmpC inh detg)
COc1ccc(-c2cc(C(=O)NC(Cc3cc4ccccc4[nH]3)C(=O)O)c(C)o2)cc1OC (configuration not stated)	Shiga inhibitor 49, CHX counter 33
O=C(Nc1cc(Cl)ccc1-n1cncn1)c1ccccc1OC(F)F	none (no result: Shiga inhibitor, CHX counter)
COc1ccc(N=Cc2c(O)n(Cc3ccccc3)c(=S)[nH]c2=O)c(OC)c1	Shiga inhibitor 29.2, CHX counter 16.5
Cc1cc(N2CCCC2)ccc1NC(=O)COc1cccc(C(F)(F)F)c1	none
CC(C)OC(=O)c1ccc(N2C(=O)C3CC=CCC3C2=O)cc1 (configuration not stated)	CHX counter 19.9
CCn1cnc2sc(C(=O)Oc3ccc(Br)cc3)c(C)c2c1=O	Shiga inhibitor 64, CHX counter 30, AmpC inh detg inconclusive
CCCCC(=O)Nc1ccc(NC(=O)c2cnccn2)cn1	CHX counter 25
CCCNC(=O)c1cc(Cl)c(NC(=O)C2=C(C)OCCS2)cc1OC	none
CCOc1ccc(NC(=O)Nc2ccccc2C(N)=O)cc1	Shiga inhibitor 46, CHX counter 29
CN(Cc1cn(C)nc1-c1cccc(Cl)c1)CC1CCCCO1 (configuration not stated)	none
CN(C)CCOc1ncnc2c1oc1ccccc12	AmpC inh detg inconclusive
O=c1ccc2cc3ccoc3cc2o1	none
O=C1CC(NCc2ccncc2)C(=O)N1c1ccccc1 (configuration not stated)	none
Cc1ccc[n+](CC(=O)N2CCCCC2)c1C	none
COCCNC(=O)C(c1ccc(OC)cc1)N(CCOC)C(=O)CCC(=O)Nc1nccs1 (configuration not stated)	none
Cc1cccc(CC(=O)N2CCC(n3nccc3NC(=O)C3CC3)CC2)c1	none
COc1cccc(CN(CC(=O)NC2CCCC2)C(=O)CCC(=O)Nc2cc(C)on2)c1	none
N#Cc1ccc(/C=N/NC(=O)c2cc(-c3cccs3)nc3ccccc23)cc1	CHX counter 22
Cc1ccsc1-c1ccnc(-n2cccc2)n1	Shiga inhibitor 52, CHX counter 22
O=C(CCN1CCC(c2cccs2)=N1)c1cccs1	Shiga inhibitor 69.0, CHX counter 42.1
C/C(=N\OCC(=O)N/N=C/c1ccc(C)cc1O)c1cccs1	none
Cc1ccc2nc(-c3cccnc3)oc2c1	Shiga inhibitor 131, CHX counter 47, AMA1-RON2 inh inconclusive
COCCC(=O)N1CCC(Oc2ccc(C(=O)N(C)C3CCCCC3)cc2)CC1	CHX counter 12, AmpC inh detg inconclusive (no result: Shiga inhibitor)
Cc1ccc2c(c1)S/C(=C/c1ccc[n+](CCO)c1)N2C	none
Fc1cccc(/C=N/Nc2ccccn2)c1	Shiga inhibitor 81, CHX counter 56, AmpC inh detg inconclusive
CCn1c(-c2cc(Br)cc(OC)c2O)nc2cc(S(=O)(=O)N(C)C)ccc21	none
O=C(CSc1nc2cc(Cl)ccc2o1)NCCc1ccccc1	none
c1ccc(CCNc2ccnc3cc4ccccc4cc23)cc1	AmpC no deterg 18µM
CC1(C)CC(NC(=O)C2CCC(=O)N(Cc3ccccc3F)C2)CC(C)(C)C1 (configuration not stated)	Shiga inhibitor 58, CHX counter 26
O=C(CSc1ccc(-c2ccccn2)nn1)c1ccc([N+](=O)[O-])cc1	AMA1-RON2 inh 13µM
Cc1nc(SCC(=O)Nc2ccc(C)c(Cl)c2)cc(-c2ccccc2)n1	none (no result: SARS PLpro yeast, Shiga inhibitor, AmpC no deterg, CHX counter, AMA1-RON2 inh)
COc1ccc(C(=O)COc2cccc(NC(=O)c3ccco3)c2)cc1	CHX counter 11.9
COc1ccc(N(C(=O)c2ccccc2OC(C)=O)C(C)C2CC2)cc1 (configuration not stated)	none (no result: SARS PLpro yeast, AmpC no deterg)
COc1ccc(OCC(=O)O/N=C(\N)Cc2ccc(Cl)cc2Cl)cc1	none
Cc1ccc(NC(=O)CO/N=C(\N)c2ccccc2)cc1C	none (no result: Shiga inhibitor, CHX counter, AmpC inh detg)
Cc1nc(NC(=O)c2ccc(OCC(C)C)cc2)sc1Cc1ccc2c(c1)OCO2	Shiga inhibitor 30, CHX counter 19
O=C(CCc1ccccc1)Nc1ccc(S(=O)(=O)N2CCOCC2)cc1	none
C[C@H](CO)N1C[C@H](C)[C@@H](CN(C)C(=O)Nc2ccc3c(c2)OCO3)Oc2ccc(NC(=O)C3CCCCC3)cc2C1=O	none (no result: Shiga inhibitor, CHX counter, AmpC inh detg)
O=C(CCC1N=C2c3ccccc3N=C(SCc3ccc(Cl)cc3)N2C1=O)NCc1ccco1 (configuration not stated)	none
O=S(=O)(Cc1cc(-c2ccc(Cl)cc2)no1)c1ccccc1	Shiga inhibitor 44, CHX counter 38, AmpC inh detg inconclusive
COc1ccc(CCNC(=O)Cc2ccc(NS(=O)(=O)c3ccc(F)cc3)cc2)cc1OC	AmpC inh detg inconclusive (no result: Shiga inhibitor, CHX counter)
COCCN1CCN(C(=O)c2cc(COc3ccc(Cl)cc3OC)on2)CC1	Shiga inhibitor 94, CHX counter 58
CCCC(=O)N1CCCC(c2nc(-c3cccc(OC)c3)no2)C1 (configuration not stated)	Shiga inhibitor 77, CHX counter 32
Nc1ccccc1C(=O)NNC1=C(C(=O)C(F)(F)F)CCC1	Shiga inhibitor 95, CHX counter 46
Cc1noc(C)c1CSc1nc2ccccc2s1	AmpC inh detg inconclusive
Cc1ccc(NC2=NC(c3ccccc3)n3c(nc(C)cc3=O)N2)c(C)c1 (configuration not stated)	none
C[C@H](N)C(=O)NC[C@H]1O[C@@H](n2cnc3c(N)ncnc32)[C@H](O)[C@@H]1O	none (no result: Shiga inhibitor, CHX counter, AmpC inh detg)

Screening data deposited in PubChem BioAssay by National Center for Advancing Translational Sciences (NCATS).
